In PubChem BioAssay (NCI):
This is part of a sample that, as a whole, favours compounds with a hit. Of some 83,000 tested, about 20% had one in any assay.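 The test compound was applied at a single concentration to cells in 96-well plates for 48 hours, and percent growth was recorded.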 A number with no mark means an inactive call. Active and inactive are the calls of the source. Rule for the calls: active = growth percent below 10; inactive = the rest.

Tests used:
Experiment in all cases: NCI-60 one-dose screen, 48 h (100 = growth as untreated, 0 = no growth, -100 = all killed)
Settings in all cases: 10 µM unless noted
NCI-H23 lung = system: NCI-H23 lung
NCI-H226 lung = system: NCI-H226 lung
NCI-H322M lung = system: NCI-H322M lung
HOP-62 NSCLC = system: HOP-62 NSCLC
NCI-H460 lung = system: NCI-H460 lung
HOP-92 NSCLC = system: HOP-92 NSCLC
NCI-H522 lung = system: NCI-H522 lung
A549/ATCC NSCLC = system: A549/ATCC NSCLC
786-0 renal = system: 786-0 renal
COLO 205 colon = system: COLO 205 colon
DU-145 prostate = system: DU-145 prostate
K-562 leukemia = system: K-562 leukemia
MALME-3M melanoma = system: MALME-3M melanoma
MDA-MB-231 breast = system: MDA-MB-231 breast
RXF 393 renal = system: RXF 393 renal
SF-268 CNS = system: SF-268 CNS
SF-295 CNS = system: SF-295 CNS
SF-539 CNS = system: SF-539 CNS
UACC-257 melanoma = system: UACC-257 melanoma
M14 melanoma = system: M14 melanoma

Compound | growth (NCI-H23 lung) | growth (NCI-H226 lung) | growth (NCI-H322M lung) | growth (HOP-62 NSCLC) | growth (NCI-H460 lung) | growth (HOP-92 NSCLC) | growth (NCI-H522 lung) | growth (A549/ATCC NSCLC) | growth (786-0 renal) | growth (COLO 205 colon) | growth (DU-145 prostate) | growth (K-562 leukemia) | growth (MALME-3M melanoma) | growth (MDA-MB-231 breast) | growth (RXF 393 renal) | growth (SF-268 CNS) | growth (SF-295 CNS) | growth (SF-539 CNS) | growth (UACC-257 melanoma) | growth (M14 melanoma)
N#CCCN=Nc1c(O)[nH]c2ccc(F)cc12 | 96.3% | 96.1% | 103% | 98.6% | 101% | 101% | 85% | 111% | 94.1% | 118% | 106% | 119% | 99.2% | 102% | 103% | 96.5% | 101% | 105% | 118% | 98%
O=C(Nc1ccccc1Cl)c1ccc(NC2=C(Cl)C(=O)N(C3CCCCC3)C2=O)cc1 | -24.1% [30 µM] (active) | 97.1% [30 µM] | 16.2% [30 µM] | 88.4% [30 µM] | 32.8% [30 µM] | -16.8% [30 µM] (active) | 70.3% [30 µM] | 94% [30 µM] | 69.9% [30 µM] | 66.6% [30 µM] | 28.8% [30 µM] | 25.3% [30 µM] | 80.6% [30 µM] | 85.4% [30 µM] | -12.1% [30 µM] (active) | 60.5% [30 µM] | 21.6% [30 µM] | 82% [30 µM] | 54.9% [30 µM] | 92.6% [30 µM]
CC1=C[C@H]2c3c(c(O)c(O)c4oc5cc(O)ccc5c(=O)c34)[C@H](c3cc(O)c(O)c4oc5cc(O)ccc5c(=O)c34)[C@H]2C(C)(C)C1 | 15.8% | 26.3% | 63.6% | 39.8% | 0.208% (active) | -9.21% (active) | 13.7% | 13.1% | 47.9% | 46.6% | 34.4% | 6.38% (active) | 60.8% | 50.9% | 54.5% | 36% | 21.5% | 20.4% | 62.7% | 38.3%
COc1ccc(-c2nc3cc(C(=O)Nc4cc(OC)c(OC)c(OC)c4)ccc3n2C2CCCCC2)cc1 | 93.6% | 86.9% | 97.9% | 105% | 99.7% | 72.7% | 77.2% | 98.6% | 107% | 110% | 103% | 76.1% | 95.6% | 88.6% | 103% | 100% | 104% | 88.6% | 100% | 96%
CSc1nc(Nc2cccc(NC(=O)/C(C#N)=C/c3c(Cl)cccc3Cl)c2)c(C#N)c(-c2cccc([N+](=O)[O-])c2)n1 | 57.9% | 64.9% | 85.5% | 89.7% | 71.7% | 59.8% | 38.8% | 92% | 54% | 76% | 58% | 20.4% | 96.5% | 52.5% | 68.3% | 59.6% | 92% | 65.2% | 73.5% | 22.6%
Cn1ccnc1C(=O)/C=C/c1ccccc1 | 33.1% | 50.7% | 10.4% | -54.9% (active) | -17.9% (active) | -9.57% (active) | -67.4% (active) | 33.7% | -35.6% (active) | 23% | -54.5% (active) | 8.07% (active) | 62.9% | 34.7% | 12.9% | 23.3% | 20.5% | -38% (active) | 51.8% | -1.9% (active)
CC(C)(C)c1cc(/C=N\NC(=O)/C=C/C=C/c2ccc3c(c2)OCO3)c(O)c(C(C)(C)C)c1 | 90.5% | 75.9% | 63.5% | 66.8% | 39.6% | 88.5% | 80.1% | 87.5% | 85.4% | 94% | 56% | 59.9% | 71.3% | 79% | 94.6% | 67.4% | 92.9% | 87.5% | 88% | 73.3%
CCCOc1cc2ccccc2cc1C(=O)Nc1nc(NC)c2c(ccc3nccc32)[nH]1 | -64.8% (active) | -59.3% (active) | -65.9% (active) | -73.1% (active) | -78.3% (active) | -61.2% (active) | -74.5% (active) | -74.8% (active) | -72.9% (active) | -76.2% (active) | -82.8% (active) | -54.3% (active) | -80.7% (active) | -71.3% (active) | -71.7% (active) | -78% (active) | -66.6% (active) | -76.9% (active) | -75.4% (active) | -75.7% (active)
Nc1n[nH]c2ccc([C@@H]3Nc4cc5c(cc4[C@H]4C6CCC(C6)[C@@H]34)C(=O)NC5)cc12 (stereo not given in full) | 28.3% | 4.99% (active) | 42.1% | 39.4% | 1.7% (active) | 75.3% | 16.9% | 26.4% | 17.3% | -40.1% (active) | -17.9% (active) | 7.25% (active) | 49.8% | 37.9% | 27.1% | 22.8% | 10.8% | -24.9% (active) | 76.7% | 7.72% (active)
CSc1nc(-c2cccc(NC(=O)CCl)c2)c(C#N)c(=O)n1C | 49.1% | 89.2% | 107% | 98.7% | 93.3% | 42.7% | -73.7% (active) | 86.3% | 53% | -20.2% (active) | 77.3% | 11.4% | -72.6% (active) | 65.9% | 63.9% | 61.5% | 98.7% | 38.6% | 63.5% | 56.8%
COc1cc2nc(N3CCCC3)nc(NCC3CCCCC3)c2cc1OC | 57.3% | 80.1% | 50.1% | 74.7% | -45% (active) | -16.9% (active) | -57.2% (active) | 6.9% (active) | -82.5% (active) | -86.2% (active) | 36.2% | -9.67% (active) | -87.8% (active) | -39.9% (active) | -84% (active) | 74.4% | -70.9% (active) | -84.2% (active) | -82.8% (active) | -79.3% (active)
CCC(=O)c1ccc(Cl)s1 | 104% | 103% | 134% | 109% | 99% | 102% | 93.7% | 98.7% | 105% | 101% | 111% | 109% | 115% | 106% | 115% | 94.8% | 113% | 114% | 104% | 103%
C(=C\c1nccc2c1[nH]c1ccccc12)/c1ccccc1 | 34.3% | 51.6% | 29.9% | 40.7% | 4.91% (active) | 45.4% | 4.33% (active) | 21.4% | 35.8% | 3.43% (active) | 9.25% (active) | 69.2% | 29.4% | 30.7% | -44.6% (active) | 41.8% | -32% (active) | 7.92% (active) | 37.5% | 19.8%
CCC([N+](=O)[O-])S(=O)(=O)c1ccc(C)cc1 (stereo not given) | 93.2% | 102% | 112% | 84.7% | 104% | 87.9% | 89.3% | 96.7% | 89.4% | 115% | 160% | 115% | 143% | 103% | 97.1% | 126% | 111% | 94.5% | 102% | 103%
